Here are results for 40 sequences from the supplement of paper PMC6555819.

The test system of the assay is PPARg:RXRa DBDmut IVT, anti-RXR (DBD mutation: RXRa K156A/R161A, NR concentration 270 nM, RXRa partner concentration 90 nM). As to the kind of experiment: PBM binding z-score (relative to random genomic background probes); higher = stronger binding; sequences stand for … in GC…GCGATTGACAGCGTAGAATGAAGG
In a few lines:
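Antibodies against each partner of ligand-free nuclear receptor dimers (one per run) detected binding on custom Agilent 4×180K protein-binding microarrays after 1 h incubation. The double-stranded probes had 34-nt variable regions carrying direct-repeat seeds, single-nucleotide variants, half-site ablations and random human genomic background sequences. Binding z-scores, from regression-normalized fluorescence, use the random background probes as reference.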
As to TCTAGCAGGCCAGAGGGTCACACAAGAGGTACGG, the PBM binding z-score is 1.19. Take AGTCAAAGTTCACTTGGTAACGTAAGATTCAGCT: the PBM binding z-score was determined as 0.263. Next, CCGACTGGGGCAGAAAGGTTACCATGCCATCCGG: 1.38; GCTCGGAGGACACGGTCAGAGCTTTGTCCGTAGA: -0.213.

Sequence CCTATTAGTTGACCATAAGGTCAACCGAAGCTCG displayed a PBM binding z-score of 1.02. With AGTCAAAGCTCATCTAGGTAACGTAAGATATGCT, the PBM binding z-score was determined as 0.59. TCTAGTTGGTCACGAAGGTCACACACGACGGGTA gave a PBM binding z-score of 2.83. Consider TCAGATAGGTAATACAGGTGAAAGTCGGCATCTA, for which the PBM binding z-score came out at 2.72. The result for CAGCCTAGGTCGGGGCCAGTATAGGAGGAACGTT reads -0.532; that for CGAACTAGATCAAGGACAGTGAATCTCCGCACGC, 1.97; that for CGTCCAAGGTCAAGGTCAGCGAAAGAGACTCGAA, 3.83. The sequence CAGCCTAGGTCAAGGCCAGTATAGGAGGAACGTT displayed a PBM binding z-score of 2.48. Take ATACCAAGGTGATCGTGAGGTGGTTGATACTAAC: the PBM binding z-score is 0.119. Consider CAAACTAGGTCGCAGAGGTCAAAGTCCGTGCGTA, for which the PBM binding z-score was 6.57. For ATCTCTAAGTAAGACTCAGTTCAGTGAAGAACGC, the PBM binding z-score came to 0.103.

CGTCAAAGTTCAACTAAGGTAACGGAAAGCACGC yielded a PBM binding z-score of 0.353. As for TCTTGTAGATTAAAGGTTAAGAAAGCCGAAGCCT, the PBM binding z-score turned out to be 1.85. In turn, TCGTATAGGTAAAGGTGAAAGTCGAACGATATGA returned a PBM binding z-score of 2.04. CCTGCTAGGTCAATGGTCAACTAAAGCAGCTCGC: the PBM binding z-score stood at 3.98. Regarding TCTCGGACGACACGAAGGTCAGAGCTTTCCAGAG, the PBM binding z-score worked out at 1.39.

As to AAAGACAGGTGATGAAGGTAACTCAGGCTATCAT, the PBM binding z-score worked out at 0.0134.

The sequence TCTTGTAGTTCAGCAGGTTAAGAAAGCTGGCCAA returned a PBM binding z-score of 1.37.

The sequence TAGAGTAGGTTAGTCGGGGCATTCAGCCAACATA yielded a PBM binding z-score of 3.08.

For the sequence CGTCCAAGGTCAGAGAGGTAAGTGAATGCCGAGT, the PBM binding z-score is 2.46.

On to CCGACTGTGGCAAAGGTTACCATACTCAGTACGA, for which the PBM binding z-score worked out at 2.07. CAGCCGAGGTCAGGGCCAGTATAGGAGGAACGTT came in with a PBM binding z-score of 1.87.

Turning to CCAACTAGGTCAAGGTCAAAGTCGGTTTGTGCCA, the PBM binding z-score was 8.26. Turning to CCTAGCAGGCCCATCTGGGTCACTCAAGGCTTGA, the PBM binding z-score was 0.547. On to CATCAAAGTTCAACTAAGGTAACGTAAAGCACGC, for which the PBM binding z-score was 0.365. ACTAGCTGGTCAGCTGAGGTCACACACAATTCGG came in with a PBM binding z-score of 0.832. The result for TCTTGTAGATCAACAGGAGGTTGAGAAAGATCGA reads 1.36. The sequence CTACCAAGGTGAACAAGGTCGTGGATTACTATTC yielded a PBM binding z-score of 2.25. Sequence ACTCGGAGGACAAAGGTCAGAGCTACGCCAGTGA yielded a PBM binding z-score of 0.692.

TCTTGTAGATCAATAGAGTTTAAGAAAGTGCGCT came in with a PBM binding z-score of 1.58. Sequence TAGCCCAGGTCATGCGGGCCAGTATAGTGTCGGC had a PBM binding z-score of 0.638.

The sequence AGAACAAGGGCAATGAGTTGATAGCACGGGTGGC had a PBM binding z-score of 2.52. CCTACTGGGCCACGAAAGGTCATTGAATCAGTGA registered a PBM binding z-score of 5.88. GCTTGTTGATCAAGGTTAAGAAAGACTAAGCTAA: the PBM binding z-score came out at 0.197. In the case of CCTACTGGGCCAAGGACATTGATCAGTCAAAGCA, the PBM binding z-score worked out at 3.42. Sequence AGAATGAGGTTATACCTAGATCAGGGAAGAAAGT gave a PBM binding z-score of 2.11.
